The list is not random: actives were taken first. Their share in the collection is about 0.51%.
Rango dissoc inh: inhibitors of RanGTP-induced Rango-importin beta complex dissociation; O95149+P62826; Biochemical FRET Rango-importin beta, RanGTP-induced dissociation; Potency, µM (doses to about 46.1 µM), for the others: at the highest dose activity change, negative = inhibition; 0.071% of 340,000 active; note: potency is the fitted concentration of half-maximal effect; % of control where 0% means no effect; nearly all actives have a fitted effect of over 45% in size
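Two FRET readings bracket the reaction: one 5 min after compound meets Rango–importin beta, another 45 min after RanGTP-RCC1 (0.6 uM Ran, 0.2 uM RCC1, 2 mM GTP) is added. Only the second defines inhibition.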
a7 integrin act: activates integrin-mediated alleviation for muscular dystrophy. 0.064% of 350,000 active. Potency, µM (titrated, usually from 38.3 µM), for inactives: at the top dose activation, most hits filed as activators. alpha7betagal myoblasts, beta-gal FDG fluorescence, 48 h. AID 624291; active = well fitted curve in the direction sought with a large enough effect; inconclusive = small, poorly fitted or top-dose-only effect, or another doubt; inactive = no such curve, though single readings can be large; an effect the other way counts as inactive or inconclusive;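 note: potency is the fitted concentration of half-maximal effect; 100% = response of the positive control SU9516; nearly all actives have a fitted effect of over 60% in size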
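alpha7betagal+/- myoblasts (passage 13, 250/well) treated 48 h at 37C with compounds at 1:260 dilution of DMSO stock. Lysed, then beta-galactosidase activity read as FDG fluorescence (ex 480/em 540) after 30 min, with pre-read for autofluorescence.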
CCT chaperon mod: cytosolic chaperonin activity modulation; purified chaperonin ATPase assay, HTRF ADP detection, 30 min; activity change, % (no concentration beside the values), hits read low; 0.3% of 360,000 active; in the data active = activity change below about -30%; note: % is set by controls: 0 for no effect and ±100 for the full control effect
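Nucleotide hydrolysis assay: TRiC at 20–40 nM final (set by batch activity) with 10 uM ATP, 30 min at 37 °C, in presence of 76 uM compound. Detection by competitive ADP HTRF, 30 min ambient.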
Rango-impB inh: inhibitors of Rango-importin beta complex formation; Rango CFP/YFP FRET sensor + importin beta, 45 min; 0.031% of 340,000 active; Potency, µM (top dose mostly 92.2 µM), for inactives: at the highest dose inhibition of complex formation; AID 540263;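 note: potency is the fitted concentration of half-maximal effect; 0% = DMSO wells and 100% = buffer wells lacking importin beta; nearly all actives have a fitted effect of over 15% in size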
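Inhibition scored from the CFP 486 nm/YFP 530 nm FRET ratio 45 min after adding 0.125 microM importin beta to 50 nM Rango biosensor preincubated 5 min with compound (room temperature, PBS with DTT, Tween-20, BSA). No-importin wells as positive control.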
Mm-Cpn inhibitor: inhibitors of Methanococcus maripaludis chaperonin TRiC (MmCpn). purified Mm-Cpn ATPase, ADP Transcreener TR-FRET. Potency, µM (doses to about 76.9 µM), inactives show at the top dose activity, negative = inhibition, most hits filed as inhibitors. 0.031% of 330,000 active. AID 504842; active = well fitted curve in the direction sought with a large enough effect; inconclusive = small, poorly fitted or top-dose-only effect, or another doubt; inactive = no such curve, though single readings can be large; an effect the other way counts as inactive or inconclusive; note: potency is the fitted concentration of half-maximal effect; % is set by controls: 0 for no effect and ±100 for the full control effect; nearly all actives have a fitted effect of over 80% in size
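Quantitative HTS used 25 nM Mm-CPN and 10 uM ATP in magnesium/KCl Tris buffer, pH 7.4, with 1 mM DTT. Hydrolysis ran 30 min at 37°C; ADP was read by HTRF.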
An asterisk follows results filed as active; ? = inconclusive; . = no result shown; [ ] = remark or other dose. Unless noted, calls come from the whole dose curve.

SMILES	Rango dissoc inh	a7 integrin act	CCT chaperon mod	Rango-impB inh	Mm-Cpn inhibitor
O=C(CSc1nnc(-c2ccncc2)o1)Nc1cccc(F)c1	20%	12%	-3	?	0%
N#C/C(=C(\O)Cc1ccccc1)c1nc2ccccc2[nH]1	?	4%	1	4%	-24%
O=S(=O)(c1ccc(C(F)(F)F)cc1)N1CCCN(c2ccc(C(F)(F)F)cn2)CC1	29%	7%	-34*	-6%	1%
COc1ccc(CNC(=O)CCC2N=C3c4ccccc4N=C(SCC(=O)NCC4CCCO4)N3C2=O)cc1 (stereo not drawn)	-11%	-10%	-1	0%	1%
O=C(CCC1N=C2c3ccccc3N=C(SCC(=O)NCC3CCCO3)N2C1=O)NCc1ccc(F)cc1 (stereo not drawn)	-1%	9%	-46*	0%	-1%
CC(=O)c1cccc(NC(=O)c2ccc3c(c2)CCCC3)c1	14%	-44%	-1	?	1%
CC(C)c1ccc(NC2CCCN(C(=O)CCN3CCCC3=O)C2)cc1 (stereo not drawn)	-4%	-49%	-34*	5%	-6%
Fc1ccc(CSc2nnc(Cc3sc(-c4ccccc4)nc3-c3ccccc3)o2)cc1	4%	16%	-12	1%	-11%
CC1CCN(C(=O)c2cc3ccccc3o2)CC1	17%	7%	-36*	0%	0%
O=C(/C=C/[C@H]1O[C@@H](n2ccc(=O)[nH]c2=O)[C@H](O)[C@@H]1O)NCc1ccccc1	.	.	1	.	.
Cc1cccc(C)c1Nc1nnc(SC/C(O)=C(\C#N)c2nc3ccccc3[nH]2)s1	15µM*	17%	2	?	-2%
Cn1c(=O)c2c(ncn2Cc2ccc(Cl)cc2)n(C)c1=O	2%	-13%	0	-2%	-2%
CCSC1=N/C(=C\c2ccc3c(c2)OCO3)C(=O)S1	16µM*	18%	-1	?	2%
O=c1[nH]c2ccc(S(=O)(=O)N3CCCCC3)cc2[nH]1	20%	-2%	0	0%	1%
Cc1cc(C)n(CC(=O)Nc2cccc(C(F)(F)F)c2)n1	-12%	-26%	0	4%	1%
CC(C)(C)c1ccc(C(=O)NC(=O)COC(=O)CCS(=O)(=O)c2ccccc2)cc1	6%	13%	-68*	-5%	-2%
C(=N\N1CCN(C2c3ccccc3-c3ccccc32)CC1)/c1ccccn1	4%	28%	-3	-3%	2%
Cc1cccc(Nc2nnc(SC/C(O)=C(\C#N)c3nc4ccccc4[nH]3)s2)c1C	?	3%	-1	-13%	-1%
CCCC(=O)N1CCCC1(C)C(=O)Nc1ccc(-n2cncn2)cc1 (stereo not drawn)	.	.	-1	.	.
Cn1c(NCCOc2ccccc2Cl)nc2cc(-c3ccc(F)cc3)sc2c1=O	.	.	1	.	.
CC(C)C[C@@H](CN1CCC[C@@H]1CN1C(=S)NC[C@@H]1Cc1ccc(O)cc1)N1C[C@H](Cc2ccc(O)cc2)N(CCc2ccccc2)C1=S	.	.	2	.	.
COc1ccc(CCNC(=O)Cn2nnc(C(=O)Nc3ccc(Br)cc3)c2N)cc1OC	-8%	11µM*	1	-4%	0%
Cc1nc(Nc2ccccc2O)c2oc3ccccc3c2n1	9%	33%	0	1%	-4%
Cc1c(C(=O)Nc2nc3ccccc3[nH]2)oc2c(Cl)cccc12	10%	-6%	-30*	0%	0%
COc1ccc(S(=O)(=O)N(CCC(=O)O)Cc2ccccc2)cc1	33%	-5%	-50*	-1%	2%
SMILES	Rango dissoc inh	a7 integrin act	CCT chaperon mod	Rango-impB inh	Mm-Cpn inhibitor
CCN(CC)C(=O)CSc1nc(C)cc(-c2cccs2)c1C#N	9%	23%	-34*	1%	1%
CCOC(=O)C(Cc1ccccc1)NC(=O)CCc1c(C)nc2ncnn2c1C (stereo not drawn)	1%	2%	-2	?	2%
NC(=O)CSc1nnc(-c2cc3ccccc3o2)n1Cc1ccccc1	12%	19%	-62*	-1%	7%
Cc1ccc(CNC(=O)c2ccc(Cn3nc(C)cc3C)o2)cc1	1%	-22%	-73*	5%	-1%
O=C(NCc1ccccc1F)c1cccs1	8%	-9%[7.66 µM]	-37*	5%	0%
Cc1ccc(C)c(OCCn2cc(/C=C(\C#N)C(=O)NCc3cccs3)c3ccccc32)c1	-10%	-13%	-4	?	0%
COc1ccc2c(c1)c(C(C)=O)c(C)n2-c1ccc(C(C)=O)cc1	-20%	0%	-6	0%	-1%
NS(=O)(=O)c1ccc(Oc2ccc(S(N)(=O)=O)cc2)cc1	0%	7%	0	0%	2%
COc1nccnc1NS(=O)(=O)c1ccc(NC(=S)NC(=O)c2cccc(F)c2)cc1	-4%	30%	-63*	1%	2%
COc1ccc(-c2cc(COc3ccccc3)on2)cc1	9%	10µM*	-1	0%	1%
Cc1ccc(S(=O)(=O)Nc2ccc3c(c2)C(=O)N([C@H](C)CO)C[C@H](C)[C@H](CN(C)C(=O)Nc2cccc4ccccc24)OCCCC[C@@H](C)O3)cc1	.	-5%	-31*	.	.
CCN(CC)C(=O)c1cnn(-c2ccccc2)c1NC(=O)c1ccco1	2%	0%	-1	5%	2%
CCc1sc2nc(SCC(=O)Nc3cc(C)on3)n(-c3cccc(OC)c3)c(=O)c2c1C	0%	-39%	-36*	2%	-3%
Cc1cc(C(F)(F)F)nn1CC(=O)Nc1cccnc1	14%	-12%	-41*	-2%	1%
CCC(Cc1ccccc1)NC(=O)Cn1cccc1C(=O)c1ccccc1 (stereo not drawn)	10%	7%	-42*	1%	-4%
O=C(OCC#CCSc1nnc(-c2cccc3ccccc23)s1)c1cccs1	.	.	.	.	4%
Cc1cccc2cc(C#N)c(N3CCOCC3)nc12	18µM*	-7%	0	?	0%
O=C(/C=C/[C@H]1O[C@@H](n2ccc(=O)[nH]c2=O)[C@H](O)[C@@H]1O)NCc1ccco1	.	.	0	.	.
Cc1cc(C)n(Cc2ccc(C(=O)NCc3ccco3)o2)n1	-2%	-24%	-2	2%	1%
CCOC(=O)C(Sc1cc(-c2ccccc2)nc2ncnn12)C(C)=O (stereo not drawn)	12µM*	-8%	2	?	0%
CCC(C(=O)NC(C)(C)C)N(Cc1ccc(OC)cc1)C(=O)c1snc(C(N)=O)c1N (stereo not drawn)	.	4%	-5	.	.
CCC(=O)N1CCc2cc(Br)cc(S(=O)(=O)CCC(=O)N(C)c3cccc(C)c3)c21	.	.	.	.	1%
O=C(O)CCN1C(=O)c2ccc(NC(=O)Cc3ccc(Cl)cc3)cc2C1=O	-10%	15%	-32*	-1%	1%
CSc1nc(N)nc(SCC(=O)C23CC4CC(CC(C4)C2)C3)c1C#N	-3%	-14%[7.66 µM]	1	2%	-4%
Cn1nc(NC(=O)C(F)(F)F)c2ncc(-c3ccccc3)nc21	.	0%	-1	.	.
O=C(O)c1ccc2c(c1)C(=O)N([C@H](Cc1ccc(O)c(O)c1)C(=O)O)C2=O	.	.	.	.	-1%
Cc1ccc(S(=O)(=O)Nc2ccc3c(c2)C(=O)N([C@H](C)CO)C[C@H](C)[C@@H](CN(C)C(=O)NC2CCCCC2)OCCCC[C@@H](C)O3)cc1	.	-10%	-2	.	.

Compound activity as filed in PubChem BioAssay.
